The supplement of paper PMC6522484
± gives the standard deviation of the averaged measurements.

Tests used:
[1] = system: DLD1; assay: cell viability (CellTiter-Glo) relative to plate median (fraction of plate median); higher = more viable cells; settings: 5 µM; treatment time 24 h; reporter: 7TFP
Outline: (§1)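 After seeding in 384-well plates, colorectal cancer cell lines carrying stable lentiviral TCF/Wnt firefly luciferase reporters (7TFP or TCF4/Wnt) were left 24 h. Library compounds were then added at a final 5 µM for 24 h. A Tecan F500 reader measured firefly luciferase or CellTiterGlo luminescence on parallel plates, with each well normalised to the plate median by webcellHTS2 (additive, no log transformation), and two independent replicates averaged.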

[2] = system: HCT116; assay: as above; settings: 5 µM; treatment time 24 h; reporter: TCF4/Wnt
Outline: as §1

[3] = system: SW480; assay: as above; settings: 5 µM; treatment time 24 h; reporter: 7TFP
Outline: as §1

[4] = system: DLD1; assay: TCF/Wnt firefly luciferase reporter signal relative to plate median (fraction of plate median); higher = higher Wnt reporter signal; settings: 5 µM; treatment time 24 h; reporter: 7TFP
Outline: as §1

[5] = system: SW480; assay: as above; settings: 5 µM; treatment time 24 h; reporter: 7TFP
Outline: as §1

Structure (SMILES) | cell viability [1] | cell viability [2] | cell viability [3] | TCF/Wnt firefly luciferase reporter signal [4] | TCF/Wnt firefly luciferase reporter signal [5]
C[C@@H]1CC[C@@]2(OC1)O[C@H]1[C@@H](O)[C@H]3[C@@H]4CC[C@H]5C[C@@H](O[C@@H]6O[C@H](CO)[C@H](O[C@@H]7O[C@H](CO)[C@@H](O)[C@H](O[C@@H]8OC[C@@H](O)[C@H](O)[C@H]8O)[C@H]7O[C@@H]7O[C@H](CO)[C@H](O)[C@H](O[C@@H]8O[C@H](CO)[C@@H](O)[C@H](O)[C@H]8O)[C@H]7O)[C@H](O)[C@H]6O)[C@H](O)C[C@]5(C)[C@H]4CC[C@]3(C)[C@H]1[C@@H]2C | 1.02 ± 0.11 | 1.065 ± 0.0071 | 1.035 ± 0.0071 | 0.986 ± 0.09 | 1.095 ± 0.0071
COc1ccc([C@H]2Oc3c(I)c(OC)cc(OC)c3C[C@@H]2O)cc1OC | 0.912 ± 0.011 | 0.89 ± 0.0071 | 1 ± 0.042 | 0.959 ± 0.2 | 1.07 ± 0.23
O=c1c(O)c(-c2ccc(O)c(O)c2)oc2c(O)c(O)cc(O)c12 | 0.905 ± 0.12 | 1.1 ± 0.085 | 0.9465 ± 0.00071 | 0.9395 ± 0.0035 | 0.916 ± 0.033
COS(C)(=O)=O | 1.07 ± 0.071 | 0.901 ± 0.021 | 1.015 ± 0.0071 | 0.98 ± 0.14 | 0.958 ± 0.074
C[C@@H]1O[C@@H](O[C@H]2CC[C@]3(C=O)[C@H]4CC[C@]5(C)[C@@H](C6=CC(=O)OC6)CC[C@]5(O)[C@@H]4CC[C@]3(O)C2)[C@H](O)[C@H](O)[C@H]1O | 0.885 ± 0.13 | 0.4 ± 0.12 | 0.913 ± 0.025 | 0.178 ± 0.15 | 0.263 ± 0.043
CC(=O)O[C@H]1C[C@H](O[C@H]2[C@@H](O)C[C@H](O[C@H]3[C@@H](O)C[C@H](O[C@H]4CC[C@@]5(C)[C@H](CC[C@@H]6[C@@H]5C[C@@H](O)[C@]5(C)[C@@H](C7=CC(=O)OC7)CC[C@]65O)C4)O[C@@H]3C)O[C@@H]2C)O[C@H](C)[C@H]1O[C@@H]1O[C@H](CO)[C@@H](O)[C@H](O)[C@H]1O | 0.65 ± 0.044 | 0.636 ± 0.0042 | 0.851 ± 0.078 | 0.264 ± 0.13 | 0.584 ± 0.057
CC(=O)Oc1ccc(/C=C/c2cc(OC(C)=O)cc(OC(C)=O)c2)cc1 | 1.05 ± 0.042 | 1.02 ± 0.014 | 1.09 ± 0.021 | 1.14 ± 0.26 | 1.17 ± 0.078
COP(=S)(OC)Oc1ccc(Sc2ccc(OP(=S)(OC)OC)cc2)cc1 | 1.025 ± 0.0071 | 1.06 ± 0.014 | 0.987 ± 0.011 | 1.06 ± 0.092 | 1.04 ± 0.014
